Many of the other results were omitted from the sample, so hits are more common in it than they were.
U2OS ROS induce: cancer cell ROS induction | 46,000 compounds, 2% hits | ROS induction (% of piperlongumine), % at 10 µM | AID 624156 | U2OS ROS induction, H2DCF-DA fluorescence; in the data active = ROS induction above about 79%, passing the limit was not always enough; inconclusive = no clear call, values can overlap the other calls;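 note: 0% = DMSO vehicle median and 100% = reference compound median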
PD-1 reverse act: reversal of PD-1 mediated T-cell inhibition | primary human CD4 T cells, PD-L1 beads, CellTiter-Glo 96 h | activation, % (concentration not given with the values) | 29,000 tested, under 10 active | AID 2316; call rule not given here;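 note: 0% = median vehicle wells and 100% = positive control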
Numbers without * were called inactive; u = inconclusive; x = no result shown.

SMILES | U2OS ROS induce | PD-1 reverse act
Cc1cc2c(cc1S(=O)(=O)N1CC(C)CC(C)C1)OCC(=O)N2 (centres undefined) | 85* | x
C[C@H]1CN([C@@H](C)CO)C(=O)c2cc(NC(=O)Nc3ccc4c(c3)OCO4)ccc2O[C@H]1CN(C)C(=O)Nc1ccc(F)cc1 | 86* | -1
CC(C)OC(=O)CCN1C(=O)/C(=C/c2ccccc2)SC1=S | 36 | -2
COc1ccc(-n2c(SCC(=O)Nc3ccccc3C)nc3ccccc3c2=O)cc1 | 20 | -1
C[C@H](CO)N1C[C@H](C)[C@H](CN(C)C(=O)Nc2ccc(F)cc2)Oc2ncc(-c3cccc(C(F)(F)F)c3)cc2C1=O | 91* | x
O=C(O)C1C2CCC(O2)C1C(=O)Nc1ccc(S(=O)(=O)N2CCc3ccccc32)cc1 (centres undefined) | -1 | 0
C[C@H]1CN([C@@H](C)CO)C(=O)c2cccc(NC(=O)NC3CCCCC3)c2O[C@H]1CN(C)Cc1ccc(-c2ccccc2)cc1 | 12 | -2
CC(=O)Oc1ccc2occ(C(=O)CCN(C)C)c2c1 | 98* | -5
COc1ccc(C2C(C(=O)O)c3ccccc3C(=O)N2Cc2ccc(Cl)cc2)cc1 (centres undefined) | -3 | 2
Cc1cccc(-n2ncc3c(Nc4ccc(-c5ccccc5)cc4)ncnc32)c1 | 4 | x
CC(=O)NCCOc1c(C)cccc1C | -8 | 3
Cc1ccc(C(=O)Nc2ccccc2C(=O)N2CCN(c3ccccc3)CC2)cc1S(=O)(=O)N1CCCCC1 | 144* | 1
O=C(CCn1cnc2ccccc2c1=O)Nc1ccc(F)cc1 | 0 | 2
c1ccc(Cn2ccnc2SCc2nnc(-c3ccccc3)o2)cc1 | 105* | -2
Cc1ccnc(N=Cc2c(C)[nH]n(-c3ccccc3)c2=O)c1 | 68 | 0
CCCCN(CC)S(=O)(=O)c1ccc2[nH]c(=O)cc(C(=O)NCCc3ccc(Cl)cc3)c2c1 | -3 | x
C/C(=N\n1c(-c2ccccc2)n[nH]c1=O)c1ccccc1 | 2 | x
CC(=O)OC(C(=O)Nc1nc2ccccc2s1)c1ccccc1 (centres undefined) | -9 | x
COc1ccc(CN2C(=O)[C@@H]3[C@H]4C(=O)O[C@H](c5ccccc5)[C@@H](C)N(C)C(=O)CC/C=C/[C@H]4O[C@@]34C=CCN(Cc3ccccc3)C(=O)[C@@H]24)cc1 | 122* | x
COc1ccc(S(=O)(=O)N(C)CC(=O)Nc2ccccc2Br)cc1Cl | 112* | 2
C[C@H]1CN([C@@H](C)CO)C(=O)c2cc(NC(=O)Nc3cccc4ccccc34)ccc2O[C@@H]1CN(C)C(=O)Nc1ccc(C(F)(F)F)cc1 | 80* | -5
C=CCN1C(=O)[C@@]2(O[C@@H](CCn3cc(CCO)nn3)[C@H]([Si](C)(C)c3ccc(OC)cc3)[C@H]2C)c2cc(N3CCOC3=O)ccc21 | 45 | x
Cc1ccc2nc(NCc3cccnc3)c(C=NCc3cccnc3)c(=O)n2c1 | 3 | x
Cc1ccc(/C=C/c2onc3c(=O)[nH]nc(C)c23)cc1 | 119* | x
CC1CCc2c(sc3ncnc(SCC(=O)NC4CCCCC4)c23)C1 (centres undefined) | x | -1
SMILES | U2OS ROS induce | PD-1 reverse act
Cc1ncc(CO)c2cc(-c3nnc(Nc4cc(C(F)(F)F)ccc4Cl)s3)c(=O)oc12 | -2 | x
COc1ccccc1OCC(=O)Nc1cccc(-c2nnc(-c3ccccc3)o2)c1 | -2 | 1
C[C@H](CO)N1C[C@H](C)[C@@H](CN(C)Cc2ccc(-c3ccccc3)cc2)Oc2c(NC(=O)C3CCOCC3)cccc2C1=O | 26 | 1
COc1cccc(OC)c1/C=N/NC(=O)CCCCCCC(=O)Nc1ccccc1O | -12 | x
CCOC(=O)c1ccc(-n2c(C)cc(/C=N/O)c2C)cc1 | -9 | x
Cc1ccc(-c2cn3c4ccccc4nc3n2CCN2CCOCC2)cc1 | 36 | -3
COC(=O)C1=C(C)NC2=C(C(=O)CC(c3ccccc3)C2)C1c1ccccc1OC(C)C (centres undefined) | 46 | -1
Cc1ccc(CN2C(=O)C(O)(CC(=O)c3cccc(N)c3)c3cc(Cl)ccc32)cc1 (centres undefined) | -4 | -2
COc1ccccc1-c1cc(C(F)(F)F)nc(S(=O)(=O)CCCC(=O)N2CCOCC2)n1 | 90* | -16
Cc1ccccc1NC(=O)COc1ccc(C)c([N+](=O)[O-])c1 | 114* | -1
C[C@@H]1CN([C@H](C)CO)C(=O)c2cccc(NC(=O)NC3CCCCC3)c2O[C@@H]1CN(C)Cc1ccc(-c2ccccc2)cc1 | 101* | 1
N#Cc1ccc(N2CCCN(C(=S)NC3CCCC3)CC2)nc1 | 56 | 1
COc1ccc(-c2nnc(-c3ccc(S(=O)(=O)c4ccccc4)cc3)o2)cc1OC | 126* | x
O=C(CC1(O)C(=O)N(Cc2ccccc2)c2ccc(Cl)cc21)c1ccncc1 (centres undefined) | 28 | -5
C[C@@H]1CCCCO[C@@H](CN(C)Cc2ccc(C(F)(F)F)cc2)[C@@H](C)CN([C@H](C)CO)C(=O)c2cc(NC(=O)c3ccccc3)ccc2O1 | 71 | 0
COC(=O)c1cc(NC(=O)CSc2nnc(-c3ccccc3O)n2-c2ccccc2)ccc1Cl | 6 | -1
Cc1ccc2nc(Nc3nc(CSc4nc5ccccc5s4)cc(=O)[nH]3)nc(C)c2c1 | 166* | -1
N#CCN(CC#N)C(=O)c1cccc(C(=O)N(CC#N)CC#N)c1 | -14 | x
C/C=C/[C@@H](CCn1cc([C@H](O)c2ccccc2)nn1)[Si](C)(C)c1ccc(OC)cc1 | 3 | x
CCCn1c2ccccc2c2nnc(SCC(=O)N3c4ccccc4Sc4ccccc43)nc21 | 0 | 0
COc1ccc(NC(=O)N(C)C[C@@H]2Oc3ncc(-c4cccc(C(F)(F)F)c4)cc3C(=O)N([C@H](C)CO)C[C@@H]2C)cc1 | 32 | x
O=C(CSc1nc2ccccc2c(=O)[nH]1)Nc1cccc(I)c1 | 17 | -2
C[C@H](CO)N1C[C@H](C)[C@@H](CN(C)C(=O)Nc2ccc(C(C)(C)C)cc2)OCc2cnnn2CCCC1=O | -2 | x
C[C@H]1CN([C@@H](C)CO)C(=O)CCCn2cc(nn2)CO[C@H]1CN(C)S(=O)(=O)c1ccccc1 | -22 | x
COc1cccc(-c2cnc3c(c2)C(=O)N([C@H](C)CO)C[C@H](C)[C@H](CN(C)C(=O)Nc2cccc4ccccc24)O3)c1 | 93* | x
Cc1ccc(Cl)cc1N(CC(=O)Nc1c(F)cccc1F)S(C)(=O)=O | 156* | 1
C[C@@H]1CN([C@@H](C)CO)C(=O)Cc2cc(NC(=O)Nc3cccc4ccccc34)ccc2O[C@@H]1CN(C)C(=O)Nc1ccc(C(F)(F)F)cc1 | 162* | -6
CCc1ccc(-c2cn3c4ccccc4nc3n2CCN2CCOCC2)cc1 | 89* | -5
Cc1nnc(NCCc2ccccc2)[nH]c1=O | -6 | x

Screening data: PubChem BioAssay, Broad Institute
